Measured values taken from PubChem BioAssay (Tox21).
Results filed as inconclusive are left out. Where a call stands in place of a potency, no number is given. The source made the active and inactive calls. Unless noted, the call rests on the fitted dose curve.

test system: not listed separately; experiment: qHTS assay to identify small molecule agonists of the estrogen receptor alpha (ER-alpha) signaling pathway in the presence of an antagonist - cell viability counter screen (AID 1259386; active means well fitted cell-killing curve with a large enough effect in the repeat runs;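 further: cells exposed to compounds for 22 h at 37 °C before the viability read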); conditions: VM7Luc4E2 viability, CellTiter-Fluor fluorescence, 22 h; series mostly up to 92.4 µM
Method in brief: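 Viability counter screen using VM7Luc4E2 (full-length ER-alpha, four ERE-luciferase). The cells were treated with compounds alongside ICI-182,780 10.0nM for 22hr, and live-cell protease fluorescence was quantified with CellTiter-Fluor.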
Further: nearly all actives have a fitted effect of over 30% in size.

| Structure (SMILES) | outcome | activity change, negative = cytotoxicity |
| --- | --- | --- |
| C[C@@H](O)C(=O)O | inactive |  |
| CC1c2ccccc2CN1NC(=O)c1ccc(Cl)c(S(N)(=O)=O)c1 (configuration not stated) | inactive |  |
| C/C(CC(C)C)=N\O | inactive |  |
| CCC(C)C(=O)OCCc1ccccc1 (configuration not stated) | inactive |  |
| CCOc1ccccc1OCC1CNCCO1 (configuration not stated) | inactive |  |
| COC(=O)c1cccc(Cl)c1 | inactive |  |
| C=C(C)c1cccc(C(C)(C)N=C=O)c1 | inactive |  |
| CCCSSCCC | inactive |  |
| CC1(C)Cc2cccc(N)c2O1 | inactive |  |
| O=C[O][Al]([O]C=O)[O]C=O | inactive |  |
| CC(C)Nc1ccccc1 | inactive |  |
| C[C@H]1[C@@H](c2ccccc2)NC(=O)N1C | inactive |  |
| C=CCSSCCC | inactive |  |
| CO/N=C(/C(=O)N[C@@H]1C(=O)N2C(C(=O)[O-])=C(C[n+]3ccn4ncccc43)CS[C@H]12)c1nsc(N)n1 | inactive |  |
| CC12CCC(C1)C(C)(C)C2O (configuration not stated) | inactive |  |
| C/C=C(\C)C(C)=O | inactive |  |
| CN(C)CCN(C)CCO | inactive |  |
| C[C@]12CCC(=O)C=C1CC[C@H]1[C@@H]3CC[C@](O)(C(=O)CO)[C@@]3(C)C[C@H](O)[C@@]12F | inactive |  |
| CC1OCCC1=O (configuration not stated) | inactive |  |
| CCC/C=C(\C=O)CC | inactive |  |
| CC1(C)CC(OC(=O)CCCCCCCCC(=O)OC2CC(C)(C)NC(C)(C)C2)CC(C)(C)N1 |  | -0.743% [at 19 µM] (inactive) |
| CC1CCc2c(N3CCC(O)CC3)c(F)cc3c(=O)c(C(=O)O)cn1c23 (configuration not stated) | inactive |  |

biological target: Progesterone receptor (Homo sapiens) (UniProt P06401); experiment: qHTS assay to identify small molecule agonists of the progesterone receptor (PR) signaling pathway (AID 1346784); conditions: PR-UAS-bla HEK293T, beta-lactamase FRET ratio, 16 h; series mostly up to 92.4 µM; further: potency means the concentration at half of the fitted maximal effect
Sequence (P06401 whole entry, looked up): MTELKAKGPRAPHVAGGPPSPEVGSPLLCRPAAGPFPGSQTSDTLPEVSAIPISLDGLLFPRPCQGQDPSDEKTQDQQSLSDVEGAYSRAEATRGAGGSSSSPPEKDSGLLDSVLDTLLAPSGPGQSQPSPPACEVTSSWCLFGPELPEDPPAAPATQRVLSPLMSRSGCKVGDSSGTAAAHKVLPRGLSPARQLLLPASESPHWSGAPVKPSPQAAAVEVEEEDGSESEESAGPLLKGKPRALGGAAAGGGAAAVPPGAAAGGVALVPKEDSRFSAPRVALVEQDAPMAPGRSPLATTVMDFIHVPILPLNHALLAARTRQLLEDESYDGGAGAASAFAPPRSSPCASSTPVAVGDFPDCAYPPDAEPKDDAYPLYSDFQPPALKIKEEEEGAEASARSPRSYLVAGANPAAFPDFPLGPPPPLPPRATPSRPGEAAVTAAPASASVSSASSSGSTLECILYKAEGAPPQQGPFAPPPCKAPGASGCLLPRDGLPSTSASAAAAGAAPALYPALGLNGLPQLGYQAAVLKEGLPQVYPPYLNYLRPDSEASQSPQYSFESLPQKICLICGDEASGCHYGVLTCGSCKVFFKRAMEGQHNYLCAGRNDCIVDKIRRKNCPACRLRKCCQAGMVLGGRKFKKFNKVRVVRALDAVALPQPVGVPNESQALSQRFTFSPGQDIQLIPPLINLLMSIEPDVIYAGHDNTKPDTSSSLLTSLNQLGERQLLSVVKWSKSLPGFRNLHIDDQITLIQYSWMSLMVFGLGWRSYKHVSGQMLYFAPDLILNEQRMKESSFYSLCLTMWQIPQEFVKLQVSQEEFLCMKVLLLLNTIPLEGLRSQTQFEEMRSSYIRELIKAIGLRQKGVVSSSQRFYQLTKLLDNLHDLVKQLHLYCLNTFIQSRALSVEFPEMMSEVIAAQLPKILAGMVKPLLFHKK
Method in brief: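 PR-UAS-bla HEK 293T cells carrying a UAS-driven beta-lactamase reporter were seeded in medium with 2% charcoal-stripped FBS, preincubated 6 hr at 37C, then exposed to compounds in DMSO for 16 hr; agonism was read by LiveBLAzer B/G FRET fluorescence.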

| Structure (SMILES) | Potency | activation |
| --- | --- | --- |
| CC1c2ccccc2CN1NC(=O)c1ccc(Cl)c(S(N)(=O)=O)c1 (configuration not stated) | inactive |  |
| C/C(CC(C)C)=N\O | inactive |  |
| CCC(C)C(=O)OCCc1ccccc1 (configuration not stated) | inactive |  |
| CC(=O)CCC1=C(C)CCCC1(C)C | inactive |  |
| CCOc1ccccc1OCC1CNCCO1 (configuration not stated) | inactive |  |
| COC(=O)c1cccc(Cl)c1 | inactive |  |
| Cc1ccc2c(c1)C(=O)c1ccccc1C2=O | inactive |  |
| C=C(C)c1cccc(C(C)(C)N=C=O)c1 | inactive |  |
| Cc1cc(C)c(C(=O)O)c(C)c1 | inactive |  |
| CCCSSCCC | inactive |  |
| CC1(C)Cc2cccc(N)c2O1 | inactive |  |
| C=CCN1C[C@H](C(=O)N(CCCN(C)C)C(=O)NCC)C[C@@H]2c3cccc4[nH]cc(c34)C[C@H]21 | inactive |  |
| O=C[O][Al]([O]C=O)[O]C=O | inactive |  |
| CC1CC(=O)CC(C)(C)C1 (configuration not stated) | inactive |  |
| CC(C)Nc1ccccc1 | inactive |  |
| CCCCCCCCCCCCCCC(=O)NC(CO)CCCCCCCCCCCCCC (configuration not stated) | inactive |  |
| CN(C)CCCCl | inactive |  |
| C[C@H]1[C@@H](c2ccccc2)NC(=O)N1C | inactive |  |

| Structure (SMILES) | Potency | activation |
| --- | --- | --- |
| CC(=O)OC1CCCCC1C(C)(C)C (configuration not stated) | inactive |  |
| O=C(O)[C@H](O)c1ccccc1 | inactive |  |
| COC(=O)CCCCC(=O)O | inactive |  |
| C=CCSSCCC | inactive |  |
| CO/N=C(/C(=O)N[C@@H]1C(=O)N2C(C(=O)[O-])=C(C[n+]3ccn4ncccc43)CS[C@H]12)c1nsc(N)n1 | inactive |  |
| CC12CCC(C1)C(C)(C)C2O (configuration not stated) | inactive |  |
| C/C=C(\C)C(C)=O | inactive |  |
| CN(C)CCN(C)CCO | inactive |  |
| C[C@]12CCC(=O)C=C1CC[C@H]1[C@@H]3CC[C@](O)(C(=O)CO)[C@@]3(C)C[C@H](O)[C@@]12F | 1.68 µM (active) |  |
| CC1OCCC1=O (configuration not stated) | inactive |  |
| CCCC(=O)OC/C=C(\C)CCC=C(C)C | inactive |  |
| C=CCCCCCCCCC(=O)OCCCC | inactive |  |
| CN1C[C@@H]2C[C@H]1CN2c1cc2c(cc1F)c(=O)c(C(=O)O)cn2C1CC1 |  | 6.66% [at 19 µM] (inactive) |
| CCC/C=C(\C=O)CC | inactive |  |
| CC1(C)CC(OC(=O)CCCCCCCCC(=O)OC2CC(C)(C)NC(C)(C)C2)CC(C)(C)N1 |  | 0.194% [at 19 µM] (inactive) |
| O=C1OCCO1 | inactive |  |
| CC1CCc2c(N3CCC(O)CC3)c(F)cc3c(=O)c(C(=O)O)cn1c23 (configuration not stated) | inactive |  |
